Assay [1] deals with XIP peptide (Xip251-270) binding. Put plainly: small-molecule binders of XIP peptide, primary screen, biochemical, small-molecule microarray, fluorescence 635/667 nm, 0.1 µg/mL protein (AID 1182). The following applies: fluorescent protein binding, 635 nm, higher = more signal, called active from +8 up or from −8 down.
The test system of assay [2] is XIP peptide (Xip251-270). Put plainly: small-molecule binders of XIP peptide, primary screen, biochemical, small-molecule microarray, fluorescence 635/667 nm, 0.5 µg/mL protein (AID 1183). The following applies: small-molecule microarray binding, fluorescence 635 nm; higher = more signal.
Assay [3] is described as follows: Plasmodium falciparum growth inhibition, primary screen, strain 3D7, DAPI fluorescence, 100 nL (AID 1184).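 Further: parasites grown inside human red blood cells in medium with human serum.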 The following applies: P. falciparum 3D7 growth, 3 d, higher = more signal.
The target in assay [4] is Homeobox protein Hox-A13 (Mus musculus) (UniProt Q62424). Kind of assay: inhibitors of HoxA13-DNA binding, primary screen, biochemical, fluorescence polarization, labeled oligonucleotide (AID 1185). The following applies: 15 min, higher = more signal, called active from +8 up or from −8 down. In general terms: In fluorescence polarisation assays a small probe gives low polarisation when free and higher when bound to something large.
Sequence of Homeobox protein Hox-A13 (Mus musculus) (Q62424 whole entry, looked up): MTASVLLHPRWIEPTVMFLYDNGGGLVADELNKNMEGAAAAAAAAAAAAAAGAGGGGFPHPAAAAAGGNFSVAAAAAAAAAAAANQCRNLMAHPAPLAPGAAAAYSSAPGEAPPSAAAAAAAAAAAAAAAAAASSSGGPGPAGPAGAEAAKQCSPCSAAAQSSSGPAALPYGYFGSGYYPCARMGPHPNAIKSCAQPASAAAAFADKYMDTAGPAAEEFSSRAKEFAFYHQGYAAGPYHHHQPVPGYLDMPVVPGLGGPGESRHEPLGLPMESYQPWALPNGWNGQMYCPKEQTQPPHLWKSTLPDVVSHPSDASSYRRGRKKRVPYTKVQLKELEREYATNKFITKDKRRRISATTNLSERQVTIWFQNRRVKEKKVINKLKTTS

Assay [5] is described as follows: inhibitors of hydroxyurea-induced Chk1 phosphorylation, primary screen, imaging, HeLa, phospho-Chk1 antibody, percent positive cells (AID 1186). The following applies: hydroxyurea-induced phospho-Chk1 immunofluorescence imaging, higher = more signal.
The nature of assay [6]: inhibitors of hydroxyurea-induced Chk1 phosphorylation, primary screen, imaging, HeLa, phospho-Chk1 nuclear intensity (AID 1187). The conditions noted are these: hydroxyurea-induced phospho-Chk1 immunofluorescence imaging, higher = more signal.

The source made the active and inactive calls. Unless noted, how the calls were made is not given here.

In the case of `COc1ccc([Si](C)(C)[C@@H]2[C@@H](CCO)O[C@]3(C(=O)N(Cc4ccc(N5CCCCC5=O)cc4)c4ccccc43)[C@H]2C)cc1`, the composite z-score in assay [1] was 2.99 (inactive); in assay [2], 0.769. Further, the z-score in assay [3] is -2.69; in assay [4] it was -5.03 (inactive); in assay [5] it was -0.913 (inactive); in assay [6] it was 0.261 (inactive).

For `O=C1OCC=C[C@H]2OC34C=CCN(Cc5ccccc5)C(=O)[C@H]3N(CCCCCCO)C(=O)[C@@H]4[C@@H]12` (some centres not stated), the composite z-score was 1.49 (inactive) in assay [1] and 0.295 in assay [2]. Besides, the z-score is -1.16 in assay [3], -4.53 (inactive) in assay [4], -0.584 (inactive) in assay [5] and -0.232 (inactive) in assay [6].

For the compound `C=CCC(OC(C)=O)[C@@H]1[C@@H](N(Cc2cccc3ccccc23)C(=O)Cc2ccc(F)cc2)c2cc(OCCCO)ccc2N1C(=O)c1ccc2ccccc2n1` (some centres not stated), the results for the composite z-score in assay [1] and in assay [2] were -0.533 (inactive) and -0.272, respectively. Further, the z-score is -2.13 in assay [3], -1.34 (inactive) in assay [4], -0.172 (inactive) in assay [5] and -0.761 (inactive) in assay [6].

On to `C=C(CCCC)/C(=C/C[C@@H](OC(=O)c1ccncc1)c1ccccc1OCCO)c1cnc2ccccc2c1`, for which the results for the composite z-score in assay [1] and in assay [2] were 0.0648 (inactive) and 0.647, respectively. Besides, the z-score in assay [3] was -3.02; in assay [4], -3.49 (inactive); in assay [5] it was 0.294 (inactive); in assay [6], -0.0646 (inactive).

For the compound `COC(=O)Cn1c(C(=O)N(C)C)cc2c1C[C@H]1CN(C(=O)c3ccccc3)[C@@](Cc3ccc(F)cc3)(C(=O)OC)[C@@H]21`, the composite z-score is 1.69 (inactive) in assay [1] and -0.196 in assay [2]. Further, the z-score is -0.0793 in assay [3], -4.28 (inactive) in assay [4], 0.927 (inactive) in assay [5] and 1.08 (inactive) in assay [6].

`[N-]=[N+]=NCc1ccccc1[C@H]1OC(c2ccc(OCCCO)cc2)=N[C@@]1(CCS(=O)(=O)c1ccccc1)C(=O)N1CCCCC1`: the composite z-score was 0.447 (inactive) in assay [1] and 0.757 in assay [2]. The z-score in assay [3] is -2.46; in assay [4], -3.76 (inactive); in assay [5], -0.0013 (inactive); in assay [6], -0.0087 (inactive).

In the case of `CN(C)C(=O)C1N=C(c2ccc(OCCCO)cc2)N(c2ccccc2)O1` (configuration not stated), the composite z-score in assay [1] is 0.94 (inactive); in assay [2], 0.62. Also, the z-score in assay [3] was 0.639; in assay [4], -1.46 (inactive); in assay [5] it was -0.823 (inactive); in assay [6] it was -0.846 (inactive).

For `CC(C)C(=C=CC[C@H](O)c1cccc(OCCO)c1)C[C@H](O)c1cc(Cl)cc(Cl)c1O`, the composite z-score in assay [1] is -0.41 (inactive); in assay [2], 0.594. In addition, the z-score in assay [3] was -0.487; in assay [4] it was -4.22 (inactive); in assay [5], -0.568 (inactive); in assay [6] it was 0.228 (inactive).

Turning to `CC[C@H]1C2=C3C(CC[C@H]4C(OCc5ccc(F)cc5C(F)(F)F)OC[C@](C)([C@@H]34)N(C(=O)OC(C)(C)C)C2)C(COC)C1COC` (some centres not stated), the composite z-score in assay [1] is 0.716 (inactive); in assay [2], -0.379. The z-score is 0.133 in assay [3], -1.11 (inactive) in assay [4], 0.645 (inactive) in assay [5] and 0.217 (inactive) in assay [6].

With `C#CCN([C@@H](Cc1ccc(O)cc1)C(=O)OC)[C@@H](/C=C/C1CC1)[C@H](O)Cc1ccccc1`, the composite z-score was -0.297 (inactive) in assay [1] and -0.331 in assay [2]. Further, the z-score in assay [3] is 0.501; in assay [4], -7.49 (inactive); in assay [5], -0.453 (inactive); in assay [6], -0.368 (inactive).

On to `COc1ccc([Si](C)(C)[C@H]2[C@H](CC(=O)N(CCO)Cc3ccccc3)O[C@@]3(C(=O)N(Cc4cccc(N5CCOC5=O)c4)c4ccccc43)[C@@H]2C)cc1`, for which the composite z-score was 0.114 (inactive) in assay [1] and 0.77 in assay [2]. The z-score was -2.69 in assay [3], -2.33 (inactive) in assay [4], -0.178 (inactive) in assay [5] and -0.157 (inactive) in assay [6].

In the case of `[N-]=[N+]=NCc1ccccc1C[C@]1(C(N)=O)N=C(c2ccc(OCCCO)cc2)O[C@H]1c1ccccc1`, the composite z-score in assay [1] is 0.594 (inactive); in assay [2], 0.692. Besides, the z-score in assay [3] is -1.42; in assay [4] it was -6.49 (inactive); in assay [5], 0.0449 (inactive); in assay [6], 0.43 (inactive).

For `COC(=O)c1c(CC[C@@H](CO)NC(=O)N2CCC[C@H]2Cn2cc(Cc3ccccc3)nn2)oc(C(C)=O)c1C(=O)OC`, the composite z-score in assay [1] was 2.25 (inactive); in assay [2] it was 0.889. In addition, the z-score is -0.547 in assay [3], -3.88 (inactive) in assay [4], -0.358 (inactive) in assay [5] and -0.522 (inactive) in assay [6].

Regarding `C[N+](C)(C)CCCC[C@@H]1NC(=O)[C@H]2C[C@@H](C(=O)NCCCCCCN)[C@@H](c3ccc(O)cc3)N2C1=O`, the composite z-score is -0.465 (inactive) in assay [1] and 0.825 in assay [2]. The z-score in assay [3] is -0.104; in assay [4] it was -1.61 (inactive); in assay [5] it was 0.181 (inactive); in assay [6], 0.0555 (inactive).

Turning to `COC(=O)c1c(CC[C@@H](CO)NC(=O)N[C@H](Cn2cc(C3(O)CCCCC3)nn2)C(C)C)oc(C(C)=O)c1C(=O)OC`, the figures for the composite z-score in assay [1] and in assay [2] were 0.0887 (inactive) and 0.837, respectively. The z-score in assay [3] was -2.24; in assay [4], -1.69 (inactive); in assay [5] it was 0.303 (inactive); in assay [6], 0.608 (inactive).

With `Cc1ccccc1C(O)C1C=CC2C(=O)N(C)C(=O)C2N1N(c1ccccc1)c1ccccc1` (configuration not stated), the results for the composite z-score in assay [1] and in assay [2] were -0.0728 (inactive) and 0.649, respectively. The z-score in assay [3] is 0.548; in assay [4], -1.17 (inactive); in assay [5], -0.274 (inactive); in assay [6] it was -0.168 (inactive).

`COc1ccc(CCN2C(=O)[C@@]3(Cc4ccccc42)c2ccccc2C(=O)N(Cc2ccccc2OC)[C@H]3c2ccc(CO)cc2)cc1`: the values for the composite z-score in assay [1] and in assay [2] were -0.22 (inactive) and 0.425, respectively. Also, the z-score is -1.39 in assay [3], -0.208 (inactive) in assay [4], -0.154 (inactive) in assay [5] and 0.0689 (inactive) in assay [6].

Values taken from PubChem BioAssay.
